According to the supplement of paper PMC11417369:
± gives the standard deviation of the averaged measurements. The full ranking holds about 25,000 sequences; the median of “ln(normalized median fluorescence intensity)” is about 7.9, and the highest 2% start at about 11. The list comes from a sample in which the highest values are over-represented; it also holds similar and randomly drawn sequences.

system: PfAP2-I AP2 domain 3 (GST-tagged); test: gcPBM binding intensity (ln(normalized median fluorescence intensity)); higher = stronger DNA binding
Method in brief: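 GST-tagged P. falciparum DNA-binding domains produced in E. coli were incubated for 1 h on an Agilent 4 × 180k array of primer-extended double-stranded 36-bp intergenic genomic probes with negative controls. Binding intensity is the highest Masliner-normalised natural-log median intensity across replicate spots of either probe orientation, with bound protein detected by Alexa488 anti-GST antibody at 488 nm.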

Sequence	gcPBM binding intensity (ln)
AATTATATAAGCCACGCATGTGTGCATAAAAATACA [TGCATGCA_site114]	11.1 ± 0.34
TTAAATATATGTAATACGCACACTTAATATTTTGAG [CACACA_site4170]	8.18 ± 0.35
TATGTCCATATTTCCACACACATATTATTTTTATAT [CACACA_site3798]	8.18 ± 0.53
TTGTTCTATATATATGCATGCACGTATGTTAAATTA [TGCATGCA_site659]	11.3 ± 0.23
AAAAAAAAACACGCATGTACATAAAAATAATCATAC [XGTACX_site1086]	7.96 ± 0.57
AGACAAAATGTTTGAAGTACTTTTTATCAAATTAAA [XGTACX_site8885]	7.66 ± 0.2
TTCATTAAAGTTATTACACACAGTTCTTCAACCAAA [CACACA_site7613]	7.88 ± 0.46
ATAGTTTAATTTATATGTACATATAATATTGATTTG [XGTACX_site7520]	7.89 ± 0.41
TATATATATATGTGCACACATATATAATATGTATAA [CACACA_site715]	10.1 ± 0.42
TGGGAAAAAATATATGCACACCCCCCAAAAAAAAAA [CACACA_site8696]	11.5 ± 0.52
ATTTATAATGATTTTTTTAGTAATCTTGTTATTTTT [XGTACX_negctrl_site373]	7.38 ± 0.54
ATTAAAAGTTTATACAAATAAAAAACAAAACAAAAA [CACACA_negctrl_site1030]	7.7 ± 0.55
TCTTTATATCATCTTTCTAAATATATATATATATAA [CACACA_negctrl_site77]	7.84 ± 0.55
AAAAATAAAAGGTGTGCACACAAAAATATATATATA [CACACA_site8507]	9.74 ± 0.26
AATATAAAAATGCACACACACAAAAAAAAAAAAAAA [CACACA_site6546]	9.03 ± 0.16
ATTTAATGTATTTTGCGTACGAATTATTTTATTTCA [XGTACX_site7331]	7.93 ± 0.49
AGAGATACATAAAAAAGTACATATAAAATTTAGGAA [XGTACX_site7201]	7.96 ± 0.19
AAAAAATAGAATATAAAAATAAAGGAATTAAATTAA [XGTACX_negctrl_site420]	7.33 ± 0.75
TATCATTTTTTTAAAACACACATAATAATATAAATA [CACACA_site2845]	7.82 ± 0.31
TTTGTGTTTATAAATTGTACAAAGGTGCAAGAAGAA [XGTACX_site2159]	11.1 ± 0.87
ATTTGATAGACACATGCACACATGCAATACTTTATT [CACACA_site5633]	8.81 ± 0.77
ATATATCATAAATAAATGAAAATATTTTCTATGTGT [CACACA_negctrl_site689]	7.77 ± 0.62
ACCCATTTTAATTTAGTGCACATTTTACCTTTATAC	11.4 ± 0.35
ATATATATATATTACACACACACAAAAAAAATAAAG [CACACA_site118]	9.07 ± 0.18
TAAATAAAAAAAAAAAGTACATACATACAAACATAT [XGTACX_site4427]	7.79 ± 0.47
